Pol iota inh: qHTS for Inhibitors of Polymerase Iota | AID 588590, 2011 | Pol iota fluorescent replication assay, 10 min | Potency, µM (doses to about 115 µM), usual class: inhibitors | DNA polymerase iota (Homo sapiens), Q9UNA4 | 1% of 390,000 active
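Fluorescent replication assay read twice, at 0 min and 10 min after adding 50 nM (final) substrate. Enzyme (10 nM) and compounds were first incubated 15 min at room temperature; enzyme-free buffer wells were negative controls.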
Pol beta inh: qHTS Assay for Inhibitors of DNA Polymerase Beta; P06746; Pol beta primer extension/strand displacement, fluorescence kinetic; Potency, µM (titrated, usually from 114 µM), most hits filed as inhibitors; 1.3% of 340,000 active
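10 nM enzyme + cpd, 15 min RT; start with substrate 50 nM final; read 0 min and after 10 min RT. Corrected, normalized data; 4-parameter Hill curve fit.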
ALOX12 inh: Primary qHTS assay for inhibitors of human arachidonate 12S-lipoxygenase (ALOX12): Round 2. Polyunsaturated fatty acid lipoxygenase ALOX12 (Homo sapiens), P18054. purified 12hLO, xylenol orange hydroperoxide absorbance. Potency, µM (titrated, usually from 108 µM), actives largely listed as inhibitors. 1.1% of 580,000 active
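Purified human 12hLO (150 nM final) in 25 mM Hepes, 0.01% Triton X-100, pH 7.0 was preincubated 15 min at room temperature with compound. Then 40 uM arachidonic acid was added, 30 min. Hydroperoxide was read by Fe-XO absorbance ratio 573/405 nm.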
PI5P4Ka inh: qHTS for Inhibitors of phosphatidylinositol 5-phosphate 4-kinase (PI5P4K) | PI5P4Kalpha enzyme, ADP-Glo luminescence, 60 min; stronger effect = lower value | AID 652105, 2013 | max response, % | 1.2% of 330,000 active | Phosphatidylinositol 5-phosphate 4-kinase type-2 alpha (Homo sapiens), P48426; active = max response of -50% or lower; inconclusive = between -30% and -50%; inactive = -30% or higher; note: value at the top dose of about 77 µM
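Human PI5P4Kalpha with substrate in 0.038 M HEPES pH 7.4, 0.28 mM EGTA, 0.1% CHAPS, 5% DMSO; reaction started with 5 microM ATP (final), 60 min at room temperature. ADP formed read by ADP-Glo luminescence.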
Pol kappa inh-1: qHTS for Inhibitors of Polymerase Kappa; DNA polymerase kappa (Homo sapiens), Q9UBT6; purified Pol kappa, fluorescent DNA synthesis assay, 10 min; Potency, µM (highest dose often 107 µM), hits mostly inhibitors; 0.53% of 400,000 active
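First, compounds were pin-transferred onto 10 nM Pol kappa. After 15 min at room temperature, substrate was added to 50 nM final. Fluorescence was then measured kinetically at 0 and 10 min.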
Pol eta inh-1: qHTS for Inhibitors of Polymerase Eta | 1.2% of 390,000 active | Potency, µM (series often up to 114 µM), usual class: inhibitors | AID 588591, 2011 | recombinant Pol eta, fluorescent DNA replication assay
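Fluorescent replication assay: 50 nM final substrate added after a 15 min room-temperature compound preincubation with 10 nM enzyme. Signal taken at 0 min and again at 10 min.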
GALK confirm: Confirmation Assay for Inhibitors of Human Galactokinase (GALK); shares compounds with Pol eta inh-1; purified GALK, Kinase-Glo ATP depletion luminescence; Potency, µM (series often up to 115 µM), most hits filed as inhibitors; 70% of 150 active; AID 2015, 2009
Redox cycling: Confirmatory Assay for Inhibitors of Human Galactokinase (GALK): Phenol-HRP redox assay counterscreen | shares compounds with Pol eta inh-1 | Phenol red-HRP H2O2 redox cycling, absorbance 600 nm | Potency, µM (highest dose often 115 µM), hits mostly inhibitors | 40% of 150 active
HEK293 tox: Secondary Assay for Inhibitors of Human Galactokinase (GALK): HEK-293 Cell Viability Assay; shares compounds with Pol eta inh-1; Potency, µM (top dose mostly 46.1 µM), hits mostly inhibitors; HEK-293 viability, ATP luminescence (CellTiter-Glo), 24/48 h; 10% of 170 active
Pol kappa inh-2: qHTS for Inhibitors of Polymerase Kappa: Confirmatory Assay for Cherry-picked Compounds; shares compounds with Pol eta inh-1; purified Pol-kappa, fluorescent strand-displacement substrate; 76% of 920 active; Potency, µM, hits mostly inhibitors
Pol eta inh-2: qHTS for Inhibitors of Polymerase Eta: Confirmatory Assay for Cherry-picked Compounds | shares compounds with Pol eta inh-1 | Pol eta primer extension, TAMRA/BHQ fluorescence, 10 min | Potency, µM, hits mostly inhibitors | 64% of 2,600 active | AID 720502, 2013
Each line names hits and unclear results; the compound was inactive in the other large screens (follow-up assays come after a bar, where shown). Only some compounds are listed: those with a hit (about 2.9% of all), similar ones and a draw of the others. Unless noted, calls come from the whole dose curve; as a rule, active = well fitted curve in the direction sought with a large enough effect; inconclusive = small, poorly fitted or top-dose-only effect, or another doubt; inactive = no such curve, though single readings can be large; an effect the other way counts as inactive or inconclusive.

O=C(NCc1ccco1)c1ccc2c(c1)n(Cc1ccc(F)cc1)c(=O)c1ccnn12	none (no result: Pol iota inh, Pol beta inh, PI5P4Ka inh, Pol kappa inh-1, Pol eta inh-1)
COc1ccc(Nc2c3c(nc4ccc(NC(=O)/C=C/c5cccc(OC)c5OC)cc24)CCCC3)cc1OC	Pol iota inh inconclusive, Pol beta inh inconclusive, ALOX12 inh inconclusive, Pol kappa inh-1 13µM (no result: PI5P4Ka inh) | Pol kappa inh-2 3.4
CN(CCC#N)C(=O)CSc1nc(C2CC2)nc2ccccc12	none (no result: Pol iota inh, Pol beta inh, PI5P4Ka inh, Pol kappa inh-1, Pol eta inh-1)
COc1cc(/C=C2\C(=O)ON=C2c2ccccc2)cc(Br)c1O	Pol iota inh inconclusive, ALOX12 inh inconclusive, PI5P4Ka inh -85, Pol eta inh-1 45µM | GALK confirm 38µM | Redox cycling inactive | HEK293 tox inactive
N#CCc1ccc(NC(=O)/C=C/c2ccc([N+](=O)[O-])o2)cc1	Pol iota inh 45µM, Pol beta inh inconclusive, PI5P4Ka inh -59, Pol kappa inh-1 inconclusive, Pol eta inh-1 20µM (no result: ALOX12 inh) | Pol eta inh-2 inconclusive
Cc1cc(N)n(-c2ccc(Oc3ccccc3)c(S(=O)(=O)O)c2)n1	Pol iota inh inconclusive, Pol beta inh 14µM, ALOX12 inh inconclusive, Pol kappa inh-1 inconclusive, Pol eta inh-1 18µM | Pol kappa inh-2 inconclusive
CCNc1cc2n(c(=O)n1)CCc1cc(OC)c(OC)cc1-2	none (no result: PI5P4Ka inh)
CCOc1cc(/C=C2\C(=O)ON=C2c2ccccc2)cc(Br)c1O	Pol iota inh inconclusive, ALOX12 inh 22µM, PI5P4Ka inh -79, Pol eta inh-1 inconclusive | GALK confirm inconclusive | Redox cycling inactive | HEK293 tox inactive
NNc1nccc(Nc2ccccc2C(=O)O)n1	Pol iota inh inconclusive, Pol beta inh inconclusive, PI5P4Ka inh -54, Pol kappa inh-1 inconclusive, Pol eta inh-1 13µM | Pol eta inh-2 inconclusive
CCCCn1c(=O)n(C(C)C(=O)Nc2ccc3c(c2)CCC3)c(=O)c2c1ncn2Cc1ccco1 (centres undefined)	none (no result: Pol iota inh, Pol beta inh, PI5P4Ka inh, Pol kappa inh-1, Pol eta inh-1)
S=c1[nH]nc(-c2cc(-c3ccco3)[nH]n2)n1-c1ccccc1Cl	Pol iota inh inconclusive, Pol beta inh inconclusive, ALOX12 inh inconclusive, PI5P4Ka inh -57, Pol kappa inh-1 inconclusive, Pol eta inh-1 32µM | Pol eta inh-2 inconclusive
COc1cccc(CN2C(=O)OC3(CCN(Cc4ccccc4OC)CC3)C2(C)c2cccnc2)c1 (centres undefined)	none (no result: Pol iota inh, Pol beta inh, PI5P4Ka inh, Pol kappa inh-1, Pol eta inh-1)
Cc1ccc(C2Cn3cnc(C(=O)N4CCC(C(=O)NCc5ccco5)CC4)c3CO2)cc1 (centres undefined)	none (no result: Pol iota inh, Pol beta inh, PI5P4Ka inh, Pol kappa inh-1, Pol eta inh-1)
CC(CC(=O)Nc1ccc(F)cc1)(C(=O)O)c1ccccc1 (centres undefined)	none (no result: Pol iota inh, Pol beta inh, PI5P4Ka inh, Pol kappa inh-1, Pol eta inh-1)
O=C(O)CCN1CCc2ccccc21	Pol iota inh inconclusive, Pol beta inh inconclusive, Pol kappa inh-1 inconclusive, Pol eta inh-1 18µM | Pol eta inh-2 inconclusive
